Drawing on publication PMC7862700, “An all-to-all approach to the identification of sequence-specific readers for epigenetic DNA modifications on cytosine”, this text covers binding signal for seven sequences.

Common to all, as to test: DAPPL (digital affinity profiling via proximity ligation, sequencing); 10 mM Tris-HCl pH 7.5, 50 mM NaCl, 1 mM DTT, 4% glycerol, room temperature, 30 min; GST-TFs on glutathione beads, 16-mer random dsDNA library, 0.1% formaldehyde crosslink after washing; high values mean tight binding
Conditions in all cases: protein: recombinant; tags: N-terminal GST; dsDNA, one strand shown

Assay [1] concerns the target T1, FLI1 (Homo sapiens, UniProt Q01543 1-452).
T1 sequence: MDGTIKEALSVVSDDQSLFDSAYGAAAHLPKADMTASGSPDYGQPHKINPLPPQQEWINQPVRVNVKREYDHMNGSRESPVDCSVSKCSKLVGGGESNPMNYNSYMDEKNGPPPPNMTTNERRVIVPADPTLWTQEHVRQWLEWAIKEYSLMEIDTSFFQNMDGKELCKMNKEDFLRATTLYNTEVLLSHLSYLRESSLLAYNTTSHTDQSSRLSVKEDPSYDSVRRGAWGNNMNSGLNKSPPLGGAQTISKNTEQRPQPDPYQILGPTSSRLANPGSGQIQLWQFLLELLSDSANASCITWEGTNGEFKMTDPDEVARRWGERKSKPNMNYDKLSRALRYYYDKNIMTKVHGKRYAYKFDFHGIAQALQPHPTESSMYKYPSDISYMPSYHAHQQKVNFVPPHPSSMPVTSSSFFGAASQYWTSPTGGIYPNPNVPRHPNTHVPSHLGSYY
The method in brief:
(§1)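 Human transcription factors fused to GST were expressed in yeast, captured on glutathione beads, given DNA barcodes and pooled with a GST-only negative control. Pools were incubated with 200 nmole of a 16-mer random double-stranded DNA library in Tris/NaCl/DTT/glycerol buffer at room temperature for 30 min. They were then washed, crosslinked with 0.1% formaldehyde, proximity-ligated (BsaI/T4 ligase, 1 h, 37 °C), PCR-amplified and sequenced on an Illumina NextSeq500. Binding signal is each 6-mer's read frequency for a factor divided by its frequency for the GST control.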

Assay [2] deals with T2, ELK1 (Homo sapiens, UniProt P19419 1-428).
T2 sequence: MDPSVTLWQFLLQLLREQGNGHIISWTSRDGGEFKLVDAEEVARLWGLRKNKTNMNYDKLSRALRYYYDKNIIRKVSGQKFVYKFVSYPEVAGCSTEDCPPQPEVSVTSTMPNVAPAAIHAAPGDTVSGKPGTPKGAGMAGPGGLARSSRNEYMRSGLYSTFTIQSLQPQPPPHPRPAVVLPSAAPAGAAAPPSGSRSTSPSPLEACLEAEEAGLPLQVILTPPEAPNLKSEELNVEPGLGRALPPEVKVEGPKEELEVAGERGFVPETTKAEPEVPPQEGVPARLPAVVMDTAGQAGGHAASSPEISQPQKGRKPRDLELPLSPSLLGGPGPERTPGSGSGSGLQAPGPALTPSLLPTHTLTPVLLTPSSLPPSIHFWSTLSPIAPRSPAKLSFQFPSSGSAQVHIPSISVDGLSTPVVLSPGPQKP
The method in brief:
as §1

The target of assay [3] is T3, GABPA (Homo sapiens, UniProt Q06546 1-454).
T3 sequence: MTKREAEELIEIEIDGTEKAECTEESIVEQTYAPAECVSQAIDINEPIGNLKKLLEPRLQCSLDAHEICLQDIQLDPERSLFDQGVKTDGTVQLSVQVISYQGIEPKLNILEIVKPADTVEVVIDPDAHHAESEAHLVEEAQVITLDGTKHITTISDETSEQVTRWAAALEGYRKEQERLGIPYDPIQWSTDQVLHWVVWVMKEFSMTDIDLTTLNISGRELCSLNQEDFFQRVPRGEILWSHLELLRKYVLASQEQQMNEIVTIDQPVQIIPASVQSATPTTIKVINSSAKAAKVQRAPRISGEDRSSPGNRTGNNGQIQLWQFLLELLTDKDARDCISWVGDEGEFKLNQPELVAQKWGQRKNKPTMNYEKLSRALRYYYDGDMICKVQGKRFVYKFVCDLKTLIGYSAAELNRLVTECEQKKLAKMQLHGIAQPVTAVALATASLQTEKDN
The method in brief: as §1

Assay [4] has as its target T4, ERG (Homo sapiens, UniProt P11308 1-479).
T4 sequence: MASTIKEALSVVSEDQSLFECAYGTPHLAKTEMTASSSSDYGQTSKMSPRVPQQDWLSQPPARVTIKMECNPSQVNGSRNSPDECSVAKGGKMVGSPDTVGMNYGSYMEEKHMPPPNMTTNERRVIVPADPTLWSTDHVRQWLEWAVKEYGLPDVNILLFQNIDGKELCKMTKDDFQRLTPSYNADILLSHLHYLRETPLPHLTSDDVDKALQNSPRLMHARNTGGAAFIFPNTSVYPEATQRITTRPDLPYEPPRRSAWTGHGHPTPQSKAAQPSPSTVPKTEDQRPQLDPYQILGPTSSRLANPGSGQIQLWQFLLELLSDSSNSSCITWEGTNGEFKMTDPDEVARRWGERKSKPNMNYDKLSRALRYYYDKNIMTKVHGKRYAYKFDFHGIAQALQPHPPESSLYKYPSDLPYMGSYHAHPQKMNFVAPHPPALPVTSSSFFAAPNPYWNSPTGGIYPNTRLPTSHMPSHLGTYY
In outline:
as §1

The target of assay [5] is ELF1 (Homo sapiens, UniProt P32519 1-619). In outline: as §1
Chain of ELF1 (P32519 whole entry): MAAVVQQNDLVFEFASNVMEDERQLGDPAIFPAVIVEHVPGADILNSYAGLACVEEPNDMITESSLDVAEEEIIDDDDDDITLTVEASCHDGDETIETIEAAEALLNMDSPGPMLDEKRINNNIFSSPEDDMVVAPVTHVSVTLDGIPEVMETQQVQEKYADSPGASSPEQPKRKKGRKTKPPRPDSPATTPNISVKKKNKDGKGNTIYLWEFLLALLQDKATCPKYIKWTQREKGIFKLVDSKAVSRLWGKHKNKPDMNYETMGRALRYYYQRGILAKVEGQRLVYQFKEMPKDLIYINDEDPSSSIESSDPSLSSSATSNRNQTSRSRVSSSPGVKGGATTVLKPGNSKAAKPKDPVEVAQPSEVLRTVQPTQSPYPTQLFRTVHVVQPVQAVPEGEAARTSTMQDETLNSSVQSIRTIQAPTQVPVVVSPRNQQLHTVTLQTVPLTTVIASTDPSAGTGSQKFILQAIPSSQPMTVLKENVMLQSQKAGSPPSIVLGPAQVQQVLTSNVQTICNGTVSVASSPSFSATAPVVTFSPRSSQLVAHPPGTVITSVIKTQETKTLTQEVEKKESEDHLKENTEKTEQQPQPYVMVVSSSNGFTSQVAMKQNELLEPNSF
The target of assay [6] is T5, EHF (Homo sapiens, UniProt Q9NZC4 1-300).
T5 sequence: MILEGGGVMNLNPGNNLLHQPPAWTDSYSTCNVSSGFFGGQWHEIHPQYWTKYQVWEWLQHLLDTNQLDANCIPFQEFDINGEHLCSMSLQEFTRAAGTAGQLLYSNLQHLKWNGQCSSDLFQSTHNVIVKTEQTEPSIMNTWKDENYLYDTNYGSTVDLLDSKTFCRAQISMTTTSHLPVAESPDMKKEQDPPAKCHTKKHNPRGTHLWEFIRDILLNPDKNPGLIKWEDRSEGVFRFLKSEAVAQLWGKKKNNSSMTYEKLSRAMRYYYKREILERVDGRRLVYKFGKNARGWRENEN
In outline:
as §1

Assay [7] addresses SPI1 (Homo sapiens, UniProt P17947 1-270). The method in brief:
as §1

Assay [8] addresses SPIB (Homo sapiens, UniProt Q01892 1-262). In outline:
as §1

Assay [9] concerns the target T6, ELK3 (Homo sapiens, UniProt P41970 1-407).
T6 sequence: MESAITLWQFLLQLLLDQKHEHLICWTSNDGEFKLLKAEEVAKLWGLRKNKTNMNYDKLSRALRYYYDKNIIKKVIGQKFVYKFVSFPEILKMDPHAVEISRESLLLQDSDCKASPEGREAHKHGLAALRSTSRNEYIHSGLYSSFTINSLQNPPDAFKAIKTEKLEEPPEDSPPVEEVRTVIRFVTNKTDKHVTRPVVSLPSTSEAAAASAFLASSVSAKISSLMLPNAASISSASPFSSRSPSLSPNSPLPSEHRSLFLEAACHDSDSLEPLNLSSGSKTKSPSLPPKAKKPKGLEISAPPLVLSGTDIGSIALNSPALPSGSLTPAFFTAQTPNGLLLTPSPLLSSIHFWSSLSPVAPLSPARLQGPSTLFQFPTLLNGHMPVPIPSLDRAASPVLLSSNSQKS
In outline: as §1

Chain of SPIB (Q01892 whole entry): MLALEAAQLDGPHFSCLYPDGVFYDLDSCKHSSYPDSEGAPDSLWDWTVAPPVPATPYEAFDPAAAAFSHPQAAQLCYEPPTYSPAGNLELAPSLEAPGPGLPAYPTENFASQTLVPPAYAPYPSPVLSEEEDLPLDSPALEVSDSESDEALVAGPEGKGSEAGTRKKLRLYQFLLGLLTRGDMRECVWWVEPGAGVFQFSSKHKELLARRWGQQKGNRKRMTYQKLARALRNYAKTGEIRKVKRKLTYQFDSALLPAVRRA

Regarding CGTCTC, the binding signal in assay [1] is 1.41 fold enrichment (6-mer frequency, TF over GST control); in assay [2], 1.36 fold enrichment (6-mer frequency, TF over GST control); in [3] it was 1.49 fold enrichment (6-mer frequency, TF over GST control); in assay [4] it was 1.31 fold enrichment (6-mer frequency, TF over GST control); in assay [5], 1.53 fold enrichment (6-mer frequency, TF over GST control); in assay [6] it was 1.41 fold enrichment (6-mer frequency, TF over GST control). Besides, the binding signal in [7] is 1.36 fold enrichment (6-mer frequency, TF over GST control); in assay [8], 1.61 fold enrichment (6-mer frequency, TF over GST control); in assay [9] it was 1.63 fold enrichment (6-mer frequency, TF over GST control).
Take CGATAA: the binding signal in assay [1] is 1.12 fold enrichment (6-mer frequency, TF over GST control); in assay [2], 1.02 fold enrichment (6-mer frequency, TF over GST control); in assay [3], 1.06 fold enrichment (6-mer frequency, TF over GST control); in assay [4], 1.09 fold enrichment (6-mer frequency, TF over GST control); in assay [5], 1.08 fold enrichment (6-mer frequency, TF over GST control); in assay [6] it was 1.03 fold enrichment (6-mer frequency, TF over GST control). For the same sequence, the binding signal is 1.08 fold enrichment (6-mer frequency, TF over GST control) in assay [7]; 1.19 fold enrichment (6-mer frequency, TF over GST control) in assay [8]; 1.2 fold enrichment (6-mer frequency, TF over GST control) in [9].
As to TACAAA, the binding signal was 1.14 fold enrichment (6-mer frequency, TF over GST control) in [1]; 1.14 fold enrichment (6-mer frequency, TF over GST control) in [2]; 1.1 fold enrichment (6-mer frequency, TF over GST control) in assay [3]; 1.08 fold enrichment (6-mer frequency, TF over GST control) in assay [4]; 1.14 fold enrichment (6-mer frequency, TF over GST control) in assay [5]; 1.2 fold enrichment (6-mer frequency, TF over GST control) in assay [6]. For the same sequence, the binding signal in assay [7] was 1.07 fold enrichment (6-mer frequency, TF over GST control); in assay [8], 1.06 fold enrichment (6-mer frequency, TF over GST control); in assay [9], 1.06 fold enrichment (6-mer frequency, TF over GST control).
On to CTGATG, for which the binding signal in assay [1] was 1.75 fold enrichment (6-mer frequency, TF over GST control); in assay [2], 1.65 fold enrichment (6-mer frequency, TF over GST control); in [3], 1.7 fold enrichment (6-mer frequency, TF over GST control); in assay [4] it was 1.43 fold enrichment (6-mer frequency, TF over GST control); in assay [5], 1.6 fold enrichment (6-mer frequency, TF over GST control); in assay [6], 1.59 fold enrichment (6-mer frequency, TF over GST control). The binding signal in assay [7] is 1.63 fold enrichment (6-mer frequency, TF over GST control); in assay [8] it was 1.7 fold enrichment (6-mer frequency, TF over GST control); in assay [9], 1.5 fold enrichment (6-mer frequency, TF over GST control).
As for TAAGCT, the binding signal is 1.21 fold enrichment (6-mer frequency, TF over GST control) in [1]; 1.24 fold enrichment (6-mer frequency, TF over GST control) in assay [2]; 1.17 fold enrichment (6-mer frequency, TF over GST control) in assay [3]; 1.18 fold enrichment (6-mer frequency, TF over GST control) in assay [4]; 1.15 fold enrichment (6-mer frequency, TF over GST control) in assay [5]; 1.2 fold enrichment (6-mer frequency, TF over GST control) in assay [6]. The binding signal is 1.1 fold enrichment (6-mer frequency, TF over GST control) in assay [7]; 1.18 fold enrichment (6-mer frequency, TF over GST control) in assay [8]; 1.12 fold enrichment (6-mer frequency, TF over GST control) in [9].
As to TATAAC, the binding signal in assay [1] was 1.22 fold enrichment (6-mer frequency, TF over GST control); in assay [2], 1.21 fold enrichment (6-mer frequency, TF over GST control); in [3] it was 1.2 fold enrichment (6-mer frequency, TF over GST control); in assay [4] it was 1.28 fold enrichment (6-mer frequency, TF over GST control); in assay [5] it was 1.29 fold enrichment (6-mer frequency, TF over GST control); in [6], 1.15 fold enrichment (6-mer frequency, TF over GST control). Besides, the binding signal in [7] was 1.12 fold enrichment (6-mer frequency, TF over GST control); in [8] it was 1.39 fold enrichment (6-mer frequency, TF over GST control); in [9], 1.18 fold enrichment (6-mer frequency, TF over GST control).
For the sequence GTTAAT, the binding signal in [1] was 1.14 fold enrichment (6-mer frequency, TF over GST control); in assay [2], 1.19 fold enrichment (6-mer frequency, TF over GST control); in assay [3], 1.06 fold enrichment (6-mer frequency, TF over GST control); in [4] it was 1.1 fold enrichment (6-mer frequency, TF over GST control); in [5] it was 1.03 fold enrichment (6-mer frequency, TF over GST control); in assay [6], 1.16 fold enrichment (6-mer frequency, TF over GST control). Besides, the binding signal in assay [7] is 1.1 fold enrichment (6-mer frequency, TF over GST control); in assay [8], 1.15 fold enrichment (6-mer frequency, TF over GST control); in [9], 1.12 fold enrichment (6-mer frequency, TF over GST control).
